GPR151 ag: activators of human GPR151; 650,000 compounds, 1% hits; PathHunter beta-arrestin GPR151 cells, luminescence; Q8TDV0; activation, % at 11.2 µM; in the data active = activation above about 4.9%
MITF inh: blocks human microphthalmia-associated transcription factor; O75030; AlphaScreen MITF homodimerization, bead proximity signal; inhibition, % at 2.6 µM; 650,000 compounds, 0.91% hits; in the data active = inhibition above about 50%
FBW7 act: human FBW7 E3 ligase activation, primary screen; Q969H0; AlphaScreen FBW7–phospho-cyclin E peptide binding, activator screen; normalized activity (activation), % at 26.1 µM; 650,000 compounds, 0.13% hits; in the data active = normalized activity above about 1.9%;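 also: purified mutant Fbw7 with reduced substrate affinity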
Target sequence (Q969H0 whole entry, looked up): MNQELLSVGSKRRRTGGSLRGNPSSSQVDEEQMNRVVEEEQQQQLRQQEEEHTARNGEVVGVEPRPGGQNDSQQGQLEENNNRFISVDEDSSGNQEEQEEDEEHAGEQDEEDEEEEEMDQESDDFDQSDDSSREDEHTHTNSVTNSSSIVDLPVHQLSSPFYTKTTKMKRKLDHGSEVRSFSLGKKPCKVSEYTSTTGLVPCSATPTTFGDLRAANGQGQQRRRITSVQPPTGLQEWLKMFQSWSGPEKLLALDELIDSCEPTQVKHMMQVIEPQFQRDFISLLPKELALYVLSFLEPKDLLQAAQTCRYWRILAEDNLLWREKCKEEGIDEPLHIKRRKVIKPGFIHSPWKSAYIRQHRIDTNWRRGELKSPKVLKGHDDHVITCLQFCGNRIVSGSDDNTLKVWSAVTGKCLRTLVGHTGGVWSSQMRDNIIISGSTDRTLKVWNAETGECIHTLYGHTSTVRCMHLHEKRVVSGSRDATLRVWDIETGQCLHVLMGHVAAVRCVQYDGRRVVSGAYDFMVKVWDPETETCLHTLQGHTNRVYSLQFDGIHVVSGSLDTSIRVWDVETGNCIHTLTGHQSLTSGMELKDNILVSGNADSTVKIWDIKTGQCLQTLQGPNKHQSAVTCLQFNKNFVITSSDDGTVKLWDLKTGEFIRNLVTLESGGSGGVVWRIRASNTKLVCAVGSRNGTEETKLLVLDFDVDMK
TEAD-YAP inh: TEAD-YAP interaction inhibition. inhibition, % at 9.12 µM. AID 1259422. HEK-TIYL cells, TEAD-Gal4/YAP UAS-luciferase luminescence. 640,000 compounds, 1.4% hits; in the data active = inhibition above about 32%
Hits are given with their value; – = inactive. Only some compounds are listed: those with a hit (about 3.5% of all), similar ones and a draw of the others.

SMILES | GPR151 ag | MITF inh | FBW7 act | TEAD-YAP inh
CCCCOc1ccc(C(=O)NNS(=O)(=O)c2ccc(C)cc2)cc1 | – | – | – | –
Cc1nc2nc(SCc3ccc([N+](=O)[O-])cc3)nn2c(C)c1Cc1ccc(F)cc1Cl | – | – | – | –
CC(C)N(CCNc1nc(Nc2ccc(-n3ccnc3)cc2)nc2c1ncn2-c1ccsc1)C(C)C | – | – | – | 51.1
COCCCN1C(=O)c2[nH]nc(-c3ccccc3O)c2C1c1ccc(Cl)cc1 (configuration not stated) | – | – | – | –
COc1cccc(CC(C2CCN(Cc3ccccn3)CC2)N(C)C(=O)c2ccco2)c1 (configuration not stated) | – | – | – | –
CCCCCOc1ccc(N/C(N)=N/c2nc(C)cc(C)n2)cc1 | – | – | – | 37
CCOc1ccc(S(=O)(=O)Nc2cc(OC)ccc2OC)cc1C | – | – | – | 52
CC(C)(C)C1CCc2c(sc(NC(=O)c3ccccc3F)c2C(=O)N2CCCC2)C1 (configuration not stated) | – | – | – | –
C/C(=N/NC(=O)c1cc(O)c(O)c(O)c1)c1ccc(F)cc1 | – | 59 | – | –
CCOc1ccc(C)cc1S(=O)(=O)Nc1ccc(F)cc1 | – | – | – | –
Clc1ccc(CSc2nnnn2-c2ccccc2)c(Cl)c1 | – | – | – | –
C[C@@H](O)[C@@H]1NC(=O)[C@@H]2C[C@H](NC(=O)Nc3ccc(C(F)(F)F)cc3)CN2C1=O | – | – | – | –
c1ccc(N2CCN(c3nc(NCCN4CCOCC4)c4ncn(-c5ccsc5)c4n3)CC2)nc1 | – | – | – | 57.4
O=C(N/N=C/c1cc(Br)ccc1F)c1cccs1 | – | – | – | –
CCOc1ccc(C(=O)CCNCCC(=O)O)cc1 | – | – | – | –
COC(=O)c1ccc(-n2c(C)cc(C(=O)COC(=O)c3ccccc3C=O)c2C)cc1 | – | – | – | –
O=C(N/N=C/c1c[nH]c2ccccc12)c1cc(-c2ccncc2)nc2ccccc12 | – | – | – | 35
COc1ccc(S(=O)(=O)Oc2cccc(C=C3C(=O)NC(=S)NC3=O)c2)cc1 | – | – | – | –
Cc1cc(NC(=O)c2ccccc2)ccc1-c1cc2ccccc2oc1=O | – | – | – | –
CSc1cccc(C(=O)Nc2nc3c(s2)CCCC3)c1 | – | – | – | –
O=C(Cn1cnc([N+](=O)[O-])c1[N+](=O)[O-])Nc1ccc(Cl)cc1 | – | – | – | 87
c1ccc(-n2cnc3c(NCCN4CCOCC4)nc(Nc4cccnc4)nc32)cc1 | – | – | – | 34
Cc1ccc(Nc2nc(-c3ccccn3)cs2)cc1 | – | – | – | 55.4
CCS(=O)(=O)c1ncc(Cl)c(C(=O)Nc2ccccc2C(F)(F)F)n1 | – | – | – | 35
COc1ccc(C2=N/C(=C\c3ccccc3F)C(=O)O2)c(Cl)c1 | – | – | – | –
SMILES | GPR151 ag | MITF inh | FBW7 act | TEAD-YAP inh
COc1cc2oc(=O)c(CC(=O)NCc3ccccc3)c(C)c2cc1OC | – | – | – | 49
Cc1cc(C)cc(OCC(=O)NNC(=O)/C=C/c2ccc3c(c2)OCO3)c1 | – | – | – | –
O=C(c1cc(COc2cccc3cnccc23)on1)N1CCCC(CCCO)C1 (configuration not stated) | – | – | – | 64.7
N#Cc1c(-c2ccc(Cl)cc2)cc(-c2ccccc2)nc1N | – | – | – | –
COc1ccc2c(c1)CC/C(=C\c1cccn1C)C2=O | – | – | – | 45.8
COc1ccc(OC)c(NC(=O)CNC(=O)c2nn(-c3ccc(OC)c(OC)c3)c(=O)c3ccccc23)c1 | – | – | – | 39
Cc1ccnc(NC(c2cccs2)c2ccc3cccnc3c2O)c1 (configuration not stated) | – | – | – | 52
COC(=O)c1ccc(Nc2cc(C)nc3cc(Cl)ccc23)cc1 | – | – | – | 49
COc1cc2c(C(=O)N(C)c3ccccc3C)cn(CC(C)C)c(=O)c2cc1OC | – | – | 2.2 | –
Cc1sc(NC(=O)Cc2cccs2)nc1-c1ccc2c(c1)CC(C)N2S(C)(=O)=O (configuration not stated) | – | – | – | 52.3
NC(=O)C1CCN(C(=O)Cc2ccc(Cl)cc2Cl)CC1 | – | – | – | –
Cc1nc2ccccn2c1C(=O)Nc1ccc(CC(=O)NCc2cccs2)cc1 | – | – | – | 55
Cc1ccc(C(C)C)c(OCCCCn2ccnc2)c1 | – | – | – | –
CCOC(=O)c1cnc2ccc(C)cc2c1NCCCN1CCOCC1 | – | – | – | 38
COc1cc(C(=O)N/N=C(\C)c2ccccc2)cc(OC)c1OC | – | – | – | 61
CCCCCCCc1ccc(C(=O)Oc2ccc(C#N)cc2)cc1 | – | – | – | –

Assay outcomes (PubChem BioAssay)
